The text below walks through data of PubChem BioAssay (NCI).

Test in all cases: NCI-60 one-dose screen, 48 h (100 = growth as untreated, 0 = no growth, -100 = all killed)
For one assay, the system named is SR leukemia. The settings on record: 10 µM unless noted.
In a further assay the test system is RPMI-8226 leukemia. The settings on record: 10 µM unless noted.
A further assay concerns OVCAR-8 ovarian. To be noted: 10 µM unless noted.
Another assay has as its system OVCAR-5 ovarian. The settings on record: 10 µM unless noted.
A further assay deals with OVCAR-4 ovarian. The settings on record: 10 µM unless noted.
A further assay has as its system SK-OV-3 ovarian. The settings on record: 10 µM unless noted.
The subject of a further assay is IGROV1 ovarian. The settings on record: 10 µM unless noted.
Another assay concerns OVCAR-3 ovarian. To be noted: 10 µM unless noted.
Another assay deals with HS 578T breast. To be noted: 10 µM.
In the next assay the test system is NCI/ADR-RES ovarian. To be noted: 10 µM unless noted.
Another assay deals with T-47D breast. The settings on record: 10 µM unless noted.
For the next assay, the system named is BT-549 breast. To be noted: 10 µM unless noted.
A further assay concerns MDA-MB-435 melanoma. The settings on record: 10 µM unless noted.
In the next assay the test system is SW-620 colon. The settings on record: 10 µM unless noted.
A further assay concerns MCF7 breast. The settings on record: 10 µM unless noted.
A further assay deals with HCT-116 colon. To be noted: 10 µM unless noted.
The subject of a further assay is KM12 colon. The settings on record: 10 µM unless noted.
In the next assay the test system is HCC-2998 colon. To be noted: 10 µM unless noted.

The panel holds about 83,000 compounds, 20% with a hit somewhere; the sample as a whole holds those more often.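 The endpoint reported here, percent growth, reads 100 for growth as untreated, 0 for no net growth and -100 for all cells dead.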 Values without a mark were called inactive. Activity calls are given as the source filed them. The calls were made as follows: active = growth percent below 10; inactive = the rest.

For `Cc1ccc(NC(=O)c2[nH]c(SCCN(C)C)nc2-c2ccc(F)cc2)cc1C#Cc1cnc2cccnn12`, the growth is -35.9% (active) in the assay with SR leukemia; -6.17% (active) in the assay on RPMI-8226 leukemia; -12.2% (active) in the assay on OVCAR-8 ovarian; 11.6% in the assay with OVCAR-5 ovarian; -59.2% (active) in the assay with OVCAR-4 ovarian; 98.5% in the assay on SK-OV-3 ovarian. Also, the growth was 78.6% in the assay with IGROV1 ovarian; 102% with OVCAR-3 ovarian; 88.3% in the assay on HS 578T breast; 11.1% with NCI/ADR-RES ovarian; 84.2% in the assay on T-47D breast; 94.8% in the assay with BT-549 breast. Also, the growth is 25.7% in the assay on MDA-MB-435 melanoma; 0.0547% (active) with SW-620 colon; 23.1% with MCF7 breast; -64.3% (active) in the assay with HCT-116 colon; -6.46% (active) with KM12 colon.
Turning to `CCN(CC)C(Cl)=Nc1ccc(Cl)cc1`, the growth was 84.3% with SR leukemia; 95.1% in the assay with RPMI-8226 leukemia; 106% in the assay with OVCAR-8 ovarian; 105% in the assay with OVCAR-5 ovarian; 108% in the assay with OVCAR-4 ovarian; 102% with SK-OV-3 ovarian. The growth is 109% in the assay with IGROV1 ovarian; 107% in the assay with OVCAR-3 ovarian; 101% in the assay with HS 578T breast; 106% in the assay with NCI/ADR-RES ovarian; 102% in the assay with T-47D breast; 112% in the assay with BT-549 breast. Moreover, the growth in the assay with MDA-MB-435 melanoma was 100%; with SW-620 colon, 102%; with HCT-116 colon it was 98.1%; in the assay on HCC-2998 colon it was 101%; in the assay on KM12 colon it was 107%.
`COc1ccc(NC(=O)c2ccc(C(F)(F)F)nc2Nc2ccc(Cl)cc2C)cc1Cl`: the growth is 23.6% in the assay with SR leukemia; -17.9% (active) in the assay with RPMI-8226 leukemia; 15.6% in the assay on OVCAR-8 ovarian; 10.1% with OVCAR-5 ovarian; 24.6% with OVCAR-4 ovarian; 45.4% in the assay on SK-OV-3 ovarian. Also, the growth was 27% with IGROV1 ovarian; 15.5% with OVCAR-3 ovarian; 10.8% with HS 578T breast; 13.3% in the assay on NCI/ADR-RES ovarian; 21.8% with T-47D breast; 19% in the assay on BT-549 breast. Also, the growth with MDA-MB-435 melanoma was 18.6%; in the assay on SW-620 colon, 13.4%; in the assay on HCT-116 colon, 3.71% (active); with HCC-2998 colon, 16.7%; in the assay on KM12 colon it was 24.3%.
Turning to `COc1cccc(/C=N/N=C(N)N)c1`, the growth was 93% in the assay with SR leukemia; 104% in the assay on RPMI-8226 leukemia; 100% in the assay with OVCAR-8 ovarian; 89.7% in the assay with OVCAR-5 ovarian; 91.5% in the assay on OVCAR-4 ovarian; 111% in the assay on SK-OV-3 ovarian. The growth is 107% with IGROV1 ovarian; 105% in the assay on OVCAR-3 ovarian; 113% in the assay on HS 578T breast; 103% with NCI/ADR-RES ovarian; 97.5% in the assay on T-47D breast; 114% in the assay with BT-549 breast. Also, the growth in the assay with MDA-MB-435 melanoma is 114%; in the assay on SW-620 colon, 98%; in the assay with MCF7 breast it was 100%; in the assay with HCC-2998 colon, 107%; with KM12 colon, 96.4%.
Take `O=C1Nc2ccccc2/C1=C/c1c[nH]c2ccccc12`: the growth with SR leukemia was 77.5%; in the assay on RPMI-8226 leukemia it was 77.1%; with OVCAR-8 ovarian it was 84.9%; in the assay on OVCAR-5 ovarian, 105%; in the assay with OVCAR-4 ovarian, 71.7%; in the assay on SK-OV-3 ovarian, 95.7%. For the same compound, the growth in the assay on IGROV1 ovarian is 2.73% (active); in the assay with OVCAR-3 ovarian, 93.5%; in the assay with HS 578T breast, 67.6%; in the assay on NCI/ADR-RES ovarian, 89.6%; in the assay with T-47D breast, 68.3%; with BT-549 breast, 73.5%. The growth in the assay with MDA-MB-435 melanoma was 92.3%; in the assay on MCF7 breast, 63.2%; in the assay on HCT-116 colon, 79.2%; in the assay on HCC-2998 colon it was 98.6%; with KM12 colon, 23.1%.
Consider `Cc1ccc(CSCc2ccc(C(=O)NC3CC3)o2)cc1`, for which the growth with SR leukemia was 18.2%; with RPMI-8226 leukemia, 52.1%; with OVCAR-8 ovarian it was 72%; with OVCAR-5 ovarian, 76.3%; in the assay on OVCAR-4 ovarian, 69.1%; in the assay on SK-OV-3 ovarian it was 108%. Moreover, the growth was 89.2% with IGROV1 ovarian; 74.6% in the assay on OVCAR-3 ovarian; 92.2% in the assay with HS 578T breast; 64.3% in the assay with NCI/ADR-RES ovarian; 48.4% with T-47D breast; 97.9% in the assay on BT-549 breast. The growth with MDA-MB-435 melanoma is 77.7%; with SW-620 colon it was 66.2%; in the assay on MCF7 breast, 25%; in the assay with HCT-116 colon it was 81.1%; in the assay with KM12 colon it was 46.4%.
Consider `COc1ccc(/C(=C\c2cc(OC)c(OC)c(OC)c2)C(=O)N2CCN(c3ccccc3)CC2)cc1O`, for which the growth in the assay with SR leukemia is 87.7%; in the assay with RPMI-8226 leukemia, 73.5%; with OVCAR-8 ovarian, 96.8%; in the assay on OVCAR-5 ovarian it was 101%; in the assay with OVCAR-4 ovarian, 98.1%; in the assay on SK-OV-3 ovarian it was 111%. Further, the growth with IGROV1 ovarian was 102%; in the assay on OVCAR-3 ovarian it was 111%; with HS 578T breast it was 87.8%; with NCI/ADR-RES ovarian, 93.9%; with T-47D breast, 87.4%; with BT-549 breast, 103%. Moreover, the growth was 98.1% in the assay on MDA-MB-435 melanoma; 104% with SW-620 colon; 92.5% in the assay with MCF7 breast; 98.1% with HCC-2998 colon; 96.7% in the assay on KM12 colon.
In the case of `CNC(=O)c1cc(Oc2ccc(NC(=O)c3nc(S(C)(=O)=O)sc3-c3ccc(F)cc3)cc2)ccn1`, the growth in the assay on SR leukemia was 88%; with RPMI-8226 leukemia it was 15.9%; in the assay on OVCAR-8 ovarian it was 102%; in the assay on OVCAR-5 ovarian, 107%; in the assay with OVCAR-4 ovarian, 91.7%; with SK-OV-3 ovarian, 118%. In addition, the growth is 100% in the assay on IGROV1 ovarian; 50% in the assay with OVCAR-3 ovarian; 101% with HS 578T breast; 94.7% with NCI/ADR-RES ovarian; 26.3% in the assay with T-47D breast; 105% in the assay with BT-549 breast. The growth in the assay with MDA-MB-435 melanoma was 98.2%; with SW-620 colon, 104%; in the assay on MCF7 breast it was 29.5%; in the assay with HCC-2998 colon it was 80.2%; in the assay with KM12 colon, 25.3%.
